The results in this text go back to PubChem BioAssay (Tox21).

Results filed as inconclusive are left out. The source made the active and inactive calls. Unless noted, calls follow the shape of the full dose curve.

A short description of experiment [1]: Nuclear factor erythroid 2-related factor 2/antioxidant responsive element (Nrf2/ARE) small molecule agonists: qHTS cell viability counter screen in human keratinocytes (AID 1919968; active = well fitted cell-killing curve with a large enough effect in the repeat runs; also: nearly all actives have a fitted effect of over 55% in size). The gist of the method:
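HaCaT ARE reporter line, 1,500 cells/well; 5 h settle, 37 C/5% CO2; cpd in DMSO pinned; 23 h exposure; CellTiter-Fluor, 1 h; fluorescence.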

Experiment [2] in a line: Nuclear factor erythroid 2-related factor 2/antioxidant responsive element (Nrf2/ARE) small molecule agonists: luciferase reporter gene qHTS assay in human keratinocytes (AID 1919969). Also: nearly all actives have a fitted effect of over 35% in size. A general note: A reporter such as luciferase makes a cellular process visible.
The target in experiment [3] is Gonadotropin-releasing hormone receptor (Homo sapiens) (UniProt P30968). The experiment in a line: Human gonadotropin-releasing hormone receptor (GnRHR) small molecule agonists, calcium flux assay in GnRHR-HEK293 cells (AID 1920063). Also: nearly all actives have a fitted effect of over 35% in size. Also: potency is read from the fitted curve at half-maximal effect. The procedure, abridged:
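GnRHR-HEK293, 1500 cells/well, 18 h 37 C/5% CO2; Ca dye 1 h 37 C; cpd pinned (DMSO), agonist mode; kinetic FL 480/540, 3 min, 1 s reads; 15 conc, n=3.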

Experiment [4] in a line: G protein-coupled receptor (GPCR) small molecule agonists, calcium flux assay: HEK293 wild type cell line counter screen (AID 1920065). The procedure, abridged:
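Kinetic fluorescence at Ex/Em 480/540, recorded every second over 3 min, served as the read-out after compound addition. Each compound was tested at 15 concentrations in triplicate on cells pre-loaded with calcium dye for 1 h.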
(Calcium flux is commonly read through the fluorescence of an indicator in the cells.)

Experiment [5] can be described thus: p53 small molecule agonists, cell-based qHTS assay with human liver microsomes (AID 1963577).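 Also: p53 response element beta-lactamase reporter cells with liver microsomes plus NADPH.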 The procedure, abridged:
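Reporter activation was measured by LiveBLAzer fluorescence intensity in p53RE-bla cells, which had been exposed to compounds for 16 h at 37 C alongside 0.5 mg/mL human liver microsomes and 0.5 mg/mL NADPH (final concentrations).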
(In general: Quantitative high-throughput screening tests each substance at several concentrations.)

Experiment [6] is described as follows: p53 small molecule agonists, cell-based qHTS assay with human liver microsomes: qHTS cell viability counter screen (AID 1963579). Also: nearly all actives have a fitted effect of over 45% in size. The gist of the method: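 HLM-supplemented (0.5 mg/mL final) and NADPH-supplemented (0.5 mg/mL final) p53RE-bla cultures, 4,000 cells per well, were dosed with compounds in DMSO for 16 h at 37 C; luminescent ATP detection (CellTiter-Glo, 30 min, room temperature) quantified surviving cells.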

A short description of experiment [7]: p53 small molecule agonists, cell-based qHTS assay with rat liver microsomes: qHTS cell viability counter screen (AID 1963580). Also: nearly all actives have a fitted effect of over 45% in size. The procedure, abridged: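 Intracellular ATP, by CellTiter-Glo luminescence, defines viability. HCT-116 p53RE-bla cells, 4,000 per well, were compound-treated in the presence of rat liver microsomes and NADPH for 16 h at 37 C.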
Experiment [8] has as its target 5-hydroxytryptamine receptor 2A (Homo sapiens) (UniProt P28223). The experiment in a line: 5-hydroxytryptamine receptor 2A (HTR2A) small molecule antagonists, cell-based qHTS assay (AID 1963586). Also: nearly all actives have a fitted effect of over 45% in size. The procedure, abridged: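 Antagonist-mode intracellular calcium assay: DOI (4 nM) added after 5 min compound pre-incubation at room temperature to dye-loaded HTR2A-CHO cells. Fluorescence followed for 3 min, sampled every second.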

Experiment [9] has the same target. The experiment in a line: 5-hydroxytryptamine receptor 2A (HTR2A) small molecule agonists, cell-based qHTS assay (AID 1963587). Also: nearly all actives have a fitted effect of over 30% in size. Also: potency is read from the fitted curve at half-maximal effect. The procedure, abridged:
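Kinetic calcium-flux fluorescence (2 min, 1 sec intervals) after compound addition in agonist mode. HTR2A-CHO cells were cultured 18 h, then dye-loaded 1 h at 37 C.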

Experiment [10] addresses Muscarinic acetylcholine receptor M1 (Homo sapiens) (UniProt P11229). The experiment in a line: Cholinergic receptor muscarinic 1 (CHRM1) small molecule agonists, cell-based qHTS assay (AID 1963589). Also: nearly all actives have a fitted effect of over 35% in size. The gist of the method:
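Human M1 in stable CHO line; 18 h plating, 1 h dye load 37 C; cpd added (agonist mode); Ca2+ fluorescence kinetic read, 1 s intervals; 15 conc, 3 runs.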

Experiment [11] can be described thus: cAMP Responsive Elements (CRE) small molecule agonists, cell-based qHTS assay (AID 1963590). The procedure, abridged:
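HEK 293T CRE-bla, 2,000 cells/well, 18 h preincubation 37 C/5% CO2; cpds (DMSO) pinned, 3 h; LiveBLAzer B/G FRET substrate, 2 h RT.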

Experiment [12] can be described thus: cAMP Responsive Elements (CRE) small molecule antagonists, cell-based qHTS assay (AID 1963591; active = well fitted inhibition curve with a large enough effect in the signal ratio in the repeat runs, not every such curve was filed as active; the % refers to the signal ratio). The procedure, abridged:
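Beta-lactamase reporter read by FRET substrate (LiveBLAzer B/G) after 2 h at room temperature. CRE-bla HEK293T cells had received compound plus 0.25 uM (final) NKH477 for 3 h at 37 °C.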

For experiment [13], the target named is Beta-2 adrenergic receptor (Homo sapiens) (UniProt P07550). The experiment in a line: Adrenergic beta2 receptor (ADRB2) small molecule antagonists, cell-based qHTS assay (AID 1963592). Also: series mostly up to about 92 µM; nearly all actives have a fitted effect of over 50% in size. The procedure, abridged: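 Cells (CHO, stable ADRB2 overexpression) incubated 18-20hr at 37C; compounds added from DMSO; agonist mix (1nM isoproterenol, 100uM IBMX, 25uM Ro-20-1724) added; 0.5hr RT; d2-cAMP and anti-cAMP-cryptate added; 1hr RT; 665/615 nm read.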

The target of experiment [14] is D(2) dopamine receptor (Homo sapiens) (UniProt P14416). The experiment in a line: Dopamine D2 receptor (DRD2) small molecule agonists, cell-based qHTS assay (AID 1963594). Also: nearly all actives have a fitted effect of over 35% in size. The gist of the method:
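cAMP accumulation in DRD2-HEK293 cells measured by HTRF after 1 h detection; compounds added 10 min before NKH477 (200nM […]) forskolin-analogue stimulation, 30 min at room temperature, with Ro20-1724 present at 0.1 mM final.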

The target is the same in experiment [15]. The experiment in a line: Dopamine D2 receptor (DRD2) small molecule antagonists, cell-based qHTS assay (AID 1963595; active = well fitted inhibition curve with a large enough effect in the signal ratio in the repeat runs, with a control signal flat; the % refers to the signal ratio). The procedure, abridged: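 DRD2-HEK293; 0.1 mM Ro20-1724; cpd 10 min RT; NKH477 200 nM + quinpirole 12 nM, 30 min RT; HTRF cAMP (cAMP-d2/anti-cAMP cryptate), 665/620 nm ratio after 1 h.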
Experiment [16] can be described thus: p53 small molecule agonists, cell-based qHTS assay with rat liver microsomes (AID 1963578). The gist of the method: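 Compound in DMSO added to p53RE-bla cells 5 h post-plating; rat microsomes/NADPH 0.5 mg/mL final; 16 h, 37 C; LiveBLAzer 2 h RT.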
Experiment [17] is described as follows: p53 small molecule agonists, cell-based qHTS assay: qHTS cell viability counter screen (AID 1963581). Also: nearly all actives have a fitted effect of over 45% in size. The gist of the method: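 HCT-116 p53RE-bla cells, 4,000/well, plated 5 h before compound pin transfer; 16 h at 37 C; bla substrate 2 h RT; then CellTiter-Glo, 30 min RT, luminescence.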
A short description of experiment [18]: p53 small molecule agonists, cell-based qHTS assay (AID 1963582; active = well fitted activation curve with a large enough effect in the signal ratio in the repeat runs, not every such curve was filed as active; the % refers to the signal ratio). The procedure, abridged: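 Reporter line: p53RE-bla. Pre-incubation 5 h, 37 C, 5% CO2; compound (DMSO, pin tool) 16 h, 37 C; B/G FRET substrate 2 h RT; fluorescence intensity read.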
Experiment [19] deals with Muscarinic acetylcholine receptor M1 (Homo sapiens) (UniProt P11229). The experiment in a line: Cholinergic receptor muscarinic 1 (CHRM1) small molecule antagonists, cell-based qHTS assay (AID 1963588). Also: nearly all actives have a fitted effect of over 40% in size. The gist of the method: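 CHRM1-CHO calcium-flux assay, antagonist mode. Cells were seeded 18 h, dye-loaded 1 h at 37 C and given compound for 5 min at RT, then acetylcholine was added at 50nM. FDSS fluorescence was read 3 min; 15 concentrations, three runs.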

The target in experiment [20] is Beta-2 adrenergic receptor (Homo sapiens) (UniProt P07550). The experiment in a line: Adrenergic beta2 receptor (ADRB2) small molecule agonists, cell-based qHTS assay (AID 1963593).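 Also: CHO cells stably overexpressing human ADRB2.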 The procedure, abridged: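 CHO cells stably over-expressing ADRB2 were plated overnight at 37C, then dosed with compounds plus a stimulation mix containing 100uM IBMX and 25uM Ro-20-1724 for 0.5hr at room temperature. cAMP was measured by HTRF competition, 1hr.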

Sequence of Muscarinic acetylcholine receptor M1 (Homo sapiens) (P11229 whole entry, looked up): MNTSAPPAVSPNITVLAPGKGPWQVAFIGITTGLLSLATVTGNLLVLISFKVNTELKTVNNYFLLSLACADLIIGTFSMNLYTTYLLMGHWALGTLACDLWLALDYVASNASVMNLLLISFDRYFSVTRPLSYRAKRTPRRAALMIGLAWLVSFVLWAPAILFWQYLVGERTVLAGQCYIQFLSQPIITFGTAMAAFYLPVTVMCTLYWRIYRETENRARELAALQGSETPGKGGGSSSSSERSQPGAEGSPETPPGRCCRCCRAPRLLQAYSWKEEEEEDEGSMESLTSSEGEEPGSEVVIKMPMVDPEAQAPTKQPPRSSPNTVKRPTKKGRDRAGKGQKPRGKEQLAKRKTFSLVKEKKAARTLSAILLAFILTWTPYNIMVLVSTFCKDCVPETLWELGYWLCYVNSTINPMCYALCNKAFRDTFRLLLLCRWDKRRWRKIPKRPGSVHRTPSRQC
Sequence of 5-hydroxytryptamine receptor 2A (Homo sapiens) (P28223 whole entry, looked up): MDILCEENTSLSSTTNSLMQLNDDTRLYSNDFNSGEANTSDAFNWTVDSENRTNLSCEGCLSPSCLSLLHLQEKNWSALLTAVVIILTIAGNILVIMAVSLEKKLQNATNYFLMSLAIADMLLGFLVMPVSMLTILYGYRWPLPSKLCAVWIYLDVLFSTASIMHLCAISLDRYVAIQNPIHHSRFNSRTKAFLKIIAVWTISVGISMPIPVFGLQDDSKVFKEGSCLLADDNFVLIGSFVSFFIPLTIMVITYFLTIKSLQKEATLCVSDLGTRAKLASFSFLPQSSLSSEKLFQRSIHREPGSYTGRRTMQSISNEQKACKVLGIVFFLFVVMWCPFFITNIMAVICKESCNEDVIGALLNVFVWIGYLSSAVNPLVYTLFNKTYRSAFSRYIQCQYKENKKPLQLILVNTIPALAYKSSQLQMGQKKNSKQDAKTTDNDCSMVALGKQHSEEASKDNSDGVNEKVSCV
Sequence of Gonadotropin-releasing hormone receptor (Homo sapiens) (P30968 whole entry, looked up): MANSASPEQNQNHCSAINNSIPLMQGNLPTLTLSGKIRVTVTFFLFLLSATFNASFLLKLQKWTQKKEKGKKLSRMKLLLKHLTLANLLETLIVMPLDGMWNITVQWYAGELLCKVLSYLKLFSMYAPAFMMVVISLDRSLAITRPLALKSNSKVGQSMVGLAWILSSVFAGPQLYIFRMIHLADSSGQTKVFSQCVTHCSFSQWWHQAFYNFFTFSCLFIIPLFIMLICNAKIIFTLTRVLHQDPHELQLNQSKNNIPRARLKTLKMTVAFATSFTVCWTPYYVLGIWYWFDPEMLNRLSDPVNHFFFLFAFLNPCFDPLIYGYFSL
Sequence of Beta-2 adrenergic receptor (Homo sapiens) (P07550 whole entry, looked up): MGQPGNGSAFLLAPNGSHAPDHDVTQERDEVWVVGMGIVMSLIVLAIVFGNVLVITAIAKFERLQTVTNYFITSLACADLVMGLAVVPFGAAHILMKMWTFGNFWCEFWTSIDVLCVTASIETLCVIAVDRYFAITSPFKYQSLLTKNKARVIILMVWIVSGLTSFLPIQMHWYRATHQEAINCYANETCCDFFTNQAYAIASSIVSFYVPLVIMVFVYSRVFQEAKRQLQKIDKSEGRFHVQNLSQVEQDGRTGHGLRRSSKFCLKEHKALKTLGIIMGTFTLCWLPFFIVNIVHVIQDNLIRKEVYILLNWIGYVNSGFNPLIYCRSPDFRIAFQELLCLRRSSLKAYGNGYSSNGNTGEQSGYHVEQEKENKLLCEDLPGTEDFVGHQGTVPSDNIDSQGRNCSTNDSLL
Sequence of D(2) dopamine receptor (Homo sapiens) (P14416 whole entry, looked up): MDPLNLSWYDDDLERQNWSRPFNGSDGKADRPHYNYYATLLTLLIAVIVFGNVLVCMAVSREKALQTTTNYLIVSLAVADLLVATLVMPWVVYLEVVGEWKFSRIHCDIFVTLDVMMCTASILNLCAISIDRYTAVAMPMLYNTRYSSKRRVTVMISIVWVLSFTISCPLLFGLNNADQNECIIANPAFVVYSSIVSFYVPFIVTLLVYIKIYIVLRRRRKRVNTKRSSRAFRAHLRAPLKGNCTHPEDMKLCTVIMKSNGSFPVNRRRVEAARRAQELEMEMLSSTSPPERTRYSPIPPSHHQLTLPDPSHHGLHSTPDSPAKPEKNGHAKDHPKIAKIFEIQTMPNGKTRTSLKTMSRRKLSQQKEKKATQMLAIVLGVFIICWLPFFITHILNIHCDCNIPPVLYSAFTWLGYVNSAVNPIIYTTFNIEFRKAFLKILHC

Turning to `O=c1[nH]cccc1O`, the Potency entry in experiment [1], in experiment [2], in experiment [3], in experiment [5], in [6] and in experiment [7] was “inactive” throughout. In addition, the Potency entry in [8], in [9], in experiment [10], in experiment [11], in experiment [12] and in [13] was “inactive” in each case. The Potency entry in experiment [14] and in experiment [15] was “inactive” each time. For the same compound, the outcome in [4] was inactive.
Consider `NS(=O)(=O)c1cc2c(cc1C(F)(F)F)NCNS2(=O)=O`, for which the Potency result in experiment [1], in experiment [2], in [3], in [5], in [16] and in experiment [7] was “inactive” in each case. Moreover, the Potency result in experiment [17], in experiment [18], in experiment [8], in [9], in experiment [19] and in experiment [10] was “inactive” each time. Moreover, the Potency entry in [11], in experiment [12], in experiment [13], in experiment [14] and in [15] was “inactive” in each case. Further, the outcome in experiment [4] was inactive.
Turning to `COC(=O)N/N=C/c1c[n+]([O-])c2ccccc2[n+]1[O-]`, the Potency entry in experiment [1], in experiment [2], in [5], in experiment [16], in experiment [6] and in experiment [7] was “inactive” in each case. Also, the Potency entry in [18], in [19], in experiment [10], in [11], in experiment [12] and in experiment [13] was “inactive” throughout. For the same compound, the Potency entry in [20], in experiment [14] and in experiment [15] was “inactive” each time. The Potency in experiment [3] was 19 µM (active); in [9], 15.1 µM (active). The outcome in [4] was inactive.
`CCC(C)CCCC(C)(C)O` (stereo not drawn): the Potency result in experiment [1], in experiment [2], in [3], in experiment [5], in [16] and in experiment [7] was “inactive” throughout. Moreover, the Potency result in experiment [17], in experiment [18], in [8], in experiment [9], in [10] and in experiment [12] was “inactive” in each case. Further, the Potency entry in [13], in experiment [14] and in experiment [15] was “inactive” each time. The result in experiment [4] was inactive.
For the compound `Nc1ccc2cc(S(=O)(=O)O)ccc2c1`, the Potency entry in experiment [1], in experiment [2], in [3], in experiment [5], in experiment [16] and in experiment [6] was “inactive” each time. The Potency entry in experiment [7], in experiment [17], in [8], in experiment [9], in [19] and in experiment [10] was “inactive” throughout. Besides, the Potency result in experiment [11], in experiment [12], in experiment [13] and in experiment [14] was “inactive” each time. Further, in experiment [4], the outcome was inactive.
As for `CCCCNS(=O)(=O)c1ccc(C)cc1`, the Potency entry in experiment [1], in experiment [2], in experiment [3], in [5], in [6] and in [7] was “inactive” each time. Further, the Potency result in experiment [17], in experiment [8], in experiment [9], in [19], in experiment [10] and in [11] was “inactive” in each case. For the same compound, the Potency entry in experiment [13], in experiment [20] and in [15] was “inactive” throughout. Moreover, the result in experiment [4] was inactive.
For the compound `CC(C)=CCC/C(C)=C/C=N/O`, the Potency entry in [1], in experiment [2], in experiment [3], in experiment [5], in experiment [16] and in [6] was “inactive” throughout. The Potency entry in [7], in [17], in experiment [8], in experiment [9], in experiment [19] and in [10] was “inactive” throughout. In addition, the Potency result in experiment [13], in [14] and in [15] was “inactive” throughout. Besides, in experiment [4], the outcome was inactive.
Regarding `CCCC(C)C`, the Potency result in experiment [1], in experiment [2], in experiment [3], in experiment [5], in experiment [16] and in experiment [6] was “inactive” throughout. For the same compound, the Potency result in [7], in experiment [17], in [9], in experiment [19], in [10] and in experiment [11] was “inactive” each time. The Potency entry in experiment [12], in experiment [13], in [14] and in experiment [15] was “inactive” each time. The outcome in experiment [4] was inactive.
